IL1B secr inh: blocks inflammasome-driven IL-1 beta release. THP-1 LPS/ATP IL-1B secretion, AlphaLISA, 16 h; active compounds read low. activity change, % at 57.5 µM. 360,000 tested, 4.7% active. AID 743279; in the data active = activity change below about -50%; inconclusive = mostly about -30% to -49%
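Secreted IL-1B measured by AlphaLISA bead assay after 16 h compound exposure of THP-1 cells; compounds (final up to 57.5 uM) added 1 h before LPS (250 ng/mL) and ATP (1.25 mM) stimulation; lower signal means less secretion.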
HT1080-NT tox: kills 2HG-producing HT-1080-NT fibrosarcoma cells; Potency, µM (doses to about 46.1 µM), for the others: at the highest dose activity, negative = less viability, hits mostly cytotoxic; HT-1080-NT fibrosarcoma viability, CellTiter-Glo ATP luminescence, 48 h; AID 686970; 360,000 tested, 1.6% active;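 note: NT is the 2HG producing partner of a matched IDH1 knockdown line; potency is the fitted concentration of half-maximal effect; 0% = DMSO-treated cells and -100% = media-only wells without cells; nearly all actives have a fitted effect of over 55% in size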
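750 cells/well, RPMI + 5% FBS; 2 h settle, compound pin-transfer, 48 h at 37 degrees C. CellTiter-Glo 10 min RT, luminescence. Normalized to DMSO and media-only wells.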
HT1080 IDH1KD tx: kills HT-1080 cells with IDH1 knockdown | Potency, µM (series often up to 46.1 µM), for the others: top-dose activity, negative = toxicity, actives largely listed as cytotoxic | 360,000 tested, 2% active | HT-1080 IDH1 knockdown viability, ATP luminescence, 48 h | AID 686971;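 note: potency is the fitted concentration of half-maximal effect; 0% = DMSO wells and -100% = cell-free medium wells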
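IDH1KD HT-1080 cells, 750/well, RPMI + 5% FBS; compound pinned after 2 h settling; 48 h, 37 °C; CellTiter-Glo luminescence; % activity normalised to DMSO and no-cell wells; curves fitted, classed by r2 and efficacy.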
DT40 TDP1 CPT: growth inhibition of DT40 Tdp1-/-;hTDP1 cells with camptothecin (screen for TDP1 inhibitors) | chicken DT40 Tdp1-/-;hTDP1 cells + 20 nM CPT, ATP luminescence, 48 h | Potency, µM (doses to about 46.2 µM), for inactives: at the top dose activity change, negative = growth inhibition, actives largely listed as inhibitors | 420,000 tested, 12% active | AID 686979; note: potency is the fitted concentration of half-maximal effect; nearly all actives have a fitted effect of over 55% in size
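Cell growth measured by CellTiter-Glo luminescence after a minimum 48 h, 37 C compound exposure with 20 nM CPT in Tdp1-knockout DT40 cells stably expressing hTDP1, seeded 400/well; qHTS titration format.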
DT40 TDP1 no CPT: qHTS for Inhibitors of human tyrosyl-DNA phosphodiesterase 1 (TDP1): qHTS in cells in absence of CPT. DT40 Tdp1-/- hTDP1 cells, no CPT, ATP luminescence, 48 h. Potency, µM (titrated, usually from 46.2 µM), inactives show at the top dose activity change, negative = growth inhibition, hits mostly inhibitors. 420,000 tested, 15% active; note: potency is the fitted concentration of half-maximal effect; nearly all actives have a fitted effect of over 55% in size
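Readout: luminescence from CellTiter-Glo after 30 min in the dark at RT. Cells: DT40 Tdp1-/- with stable hTDP1, 400/well. Exposure: compounds alone, ≥48 hr, 37 °C.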
An asterisk follows results filed as active; ? = inconclusive; / = no result given; [ ] = another dose, or the depositor's remark. Compounds with a hit are over-represented: about 19% of the library has one in this group of screens. Unless noted, calls come from the whole dose curve; as a rule, active = well fitted curve in the direction sought with a large enough effect; inconclusive = small, poorly fitted or top-dose-only effect, or another doubt; inactive = no such curve, though single readings can be large; an effect the other way counts as inactive or inconclusive. Unless noted, % is set by controls: 0 for no effect and ±100 for the full control effect.

SMILES	IL1B secr inh	HT1080-NT tox	HT1080 IDH1KD tx	DT40 TDP1 CPT	DT40 TDP1 no CPT
CCCCNC(=O)CN1CCN(c2ncc(NC(=O)c3ccc(Cl)cc3)cc2C(=O)O)CC1	/	/	/	-1%	5%
Cc1cc(C)cc(C(=O)NCC(=O)N2CCN(c3cccc(Cl)c3)CC2)c1	-70*	-14%	-10%	?	?
CC(C)(C)NC(=O)C(C1CC1)n1c(=O)c(-c2cc3ccccc3[nH]2)nc2ccccc21 (configuration not stated)	-14	?	?	18µM*	?
O=C(Nc1ccccc1C(F)(F)F)c1ccc2oc(=O)c(S(=O)(=O)c3ccc(F)cc3)cc2c1	/	/	/	-24%	-23%
CCOc1c(Cl)cc(/C=C/C(=O)N(CC)CC(=O)Nc2ccc(NC(C)=O)cc2)cc1OC	-21	4%	2%	8%	?
COc1ccc(OCC(=O)NCc2ccc3c(c2)CCN3C(=O)c2ccc(F)cc2)cc1	/	/	/	-29%	?
Cc1cc2c(n1-c1ccc(C(=O)NCc3cccc(Br)c3)cc1)CCC(C)C2 (configuration not stated)	/	/	/	?	15µM*
Cc1ccc(Cn2c(=S)[nH]c3ccc(N4CCOCC4)cc3c2=O)o1	?	1%	1%	?	16µM*
CN(CC(=O)Nc1c(Cl)cccc1Cl)C(=O)c1cc2ccccc2cc1O	-6	-11%	-12%	0%	?
Cc1nc([N+](=O)[O-])c(Sc2nc3ccccc3[nH]2)n1Cc1ccccc1	-105*	12%	6%	8.2µM*	12µM*
O=S(Cc1ccc(Br)cc1)Cc1nnc(SCc2ccc(Br)cc2)n1-c1ccccc1 (configuration not stated)	-58*	-5%	?	12µM*	10µM*
CC(C)=CCC/C(C)=C/CNC(=O)C[C@H]1C[C@H](C(=O)N(C(C)C)C(C)C)[C@@]2(C)c3[nH]c4cc(-c5ccco5)ccc4c3CCN2C1=O	-65*	?	?	?	?
Cc1ccc(CN2CCC(c3nc4ccc(Cl)cc4[nH]3)CC2)cc1	/	?	-19%[9.24 µM]	16µM*	16µM*
COc1ccccc1CNC(=O)CN1C(=O)c2ccc([N+](=O)[O-])cc2C1=O	15	11%	8%	1%	6%
Oc1ccc(O)cc1	/	/	/	21µM*	?
CCCCNC(=O)c1ccc2c(c1)N(C)C(=O)c1ccccc1S2	-1	-10%	9%	?	?
CC(=O)c1ccc(N2CCN(C(=O)CN3C(=O)NC4(CCCCC4)C3=O)CC2)c(F)c1	0	0%	6%	-24%	-18%
CC(NC(=O)CCl)c1ccccc1Br (configuration not stated)	-96*	-16%	?	?	15µM*
Cc1ccccc1NC(=O)c1ccc(CN2CC(=O)N3CCCCC3C2=O)cc1 (configuration not stated)	4	-1%	1%	3%	-10%
Cc1cc(C)cc(NC(=S)N2CCC(NC(=O)c3ccccc3C)CC2)c1	-5	0%	0%	-11%	-19%
Cc1ccc(-c2csc3ncnc(SCC(N)=O)c23)cc1	?	-18%	-25%	?	?
CCC(C)N1C(=O)CN(C2CCCCCC2)C(=O)C1c1ccccc1F (configuration not stated)	-5	-18%	4%	-1%	?
Cc1ccc(C2C(=O)N(C3CCCCCC3)CC(=O)N2CCC2=CCCCC2)cc1 (configuration not stated)	/	/	/	?	21µM*
COc1ccc2c(Cl)cc(NC(=O)Nc3c(C)cccc3C)nc2c1	11	2%	3%	13µM*	18µM*

Assay outcomes from PubChem.
